The values below come from PubChem BioAssay (EPA / NIEHS).

The source made the active and inactive calls. Rule for the calls: active = hit-call score of the fitted dose curve at least 0.9, where 1 is the maximum; inactive = score below 0.9.

For orientation: AC50 means the concentration at which the activity in the assay is half-maximal.

Read-out in the assay: Cytochrome P450 (CYP24A1), CYP24A1 (gene 1591)
Put plainly: LTEA_HepaRG_CYP24A1: Life Technologies and Expression Analysis (LTEA) Assay for Cytochrome P450 (CYP24A1) using HepaRG (AID 2283478). As to conditions: mRNA level, 48 h; actives raise or lower the signal. How it is done: LTEA_HepaRG is a cell based, multiplexed-readout assay that uses HepaRG, a human liver cell line, with measurements taken at 48 hours after chemical dosing on a 96-well plate.LTEA_HepaRG_CYP24A1 is one of 102 assay component(s) measured in the LTEA HepaRG cell culture assay. It is a marker of NR mediated metabolism.Data from the assay component LTEA_HepaRG_CYP24A1 was analyzed into 1 endpoint. This assay endpoint, LTEA_HepaRG_CYP24A1, was analyzed with bidirectional fitting relative to DMSO as the negative control and baseline of activity. Using a type of inducible reporter, measures of mRNA induction for gain or loss-of-signal activity can be used to understand regulation of transcription factor activity. To generalize the intended target to other relatable targets, this assay endpoint is annotated to the cyp intended target family, where the subfamily is xenobiotic metabolism.
A total of 1060 chemcials from the ToxCast library were tested in eight-point concentration-response experiments. Cell culture and cytotoxicity assays were conducted at Thermo Fisher Scientific's Custom Services facility (Madison, WI). A single lot of human HepaRG cells (Thermo Fisher Scientific, Frederick, MD) was used for the cell culture experiments. 96-well format collagen type I coated plates of human HepaRG cells were prepared using established methods. Briefly, cryopreserved HepaRG cells were thawed, plated at a density of approximately 100,000 cells/well in HepaRG Thaw, Plate, and General Purpose media (HPRG770, Thermo Fisher Scientific), and incubated for 48 hours. 0.5% DMSO was selected as vehicle control to balance the requisite need of DMSO in HepaRG cultures to maintain differentiation (for example, baseline metabolism, proportions of hepatocytes vs. cholangiocytes), while enabling further hepatic receptor pathway activation (for example, PXR and CAR) in response to chemical exposure. 48 hours after plating, the culture medium was replaced with HepaRG Serum-Free Incudtion Media. Cells were exposed to each test chemical in duplicate and maintained in CO2 incubators for another 48 hours. Chemical plates were thawed to room temperature and 200x concentrations of treatment groups were prepared. 8-point conentration-reponse curves were made with the highest exposure at 100 uM, followed by half-log dilutions, all in 0.5% DMSO. Each test plate contained variouse controls, induction positive controls (1mM phenobarbital), cytotoxicity positive controls ([…] aflatoxin B1), vehicle controls (0.5% DMSO), and total lysis controls (0.5% DMSO). Cell morphology images were taken using an Essen IncuCyte FLR automated microscope, with six 96-well plates imaged in about 24 minutes. Images were captured and exported and JPEG files. Spent culture media was transfered to black-well plates for the LDH assay, and remaining media was sorted at -80 C for later use. Cells were treated with RLT buffer and frozen until shipped for gene expression analysis. Total RNA was isolated from the cell suspension in 75 uL of Buffer RLT (Qiagen, Germantown, MD 20874) by Quintiles/Expression Analysis (Durham, NC) using a custom isolation procedure. Total RNA from each plate well was transferred to a preamplification plate. Fluidigm's 96.96 Dynamic ArrayTM (Fluidigm, Amsterdam, the Netherlands) technology was used for gene expression analyses by quantitative reverse transcription polymerase chain reaction (qRT-PCR, performed by Quintiles/Expression Analysis, Durham, NC)89. Standard TaqManTM Assays (Applied Biosystems/ThermoFisher Scientific, Foster City, CA) were used to assess the expression of 93 genes selected based on their selectivity and sensitivity to important hepatic receptors known to be modulated by environmental chemicals; importance in human hepatocyte functionality; and hepatotoxicity. […]
Consider `O=C(O)C1(C(=O)Nc2ccc(Cl)cc2Cl)CC1`, for which the compound was called inactive. In the case of `CC1(C)C(C=C(Cl)Cl)C1C(=O)OCc1cccc(Oc2ccccc2)c1` (stereo not given), the compound was called inactive. Take `CC(=O)S[C@@H]1CC2=CC(=O)CC[C@]2(C)[C@H]2CC[C@@]3(C)[C@@H](CC[C@@]34CCC(=O)O4)[C@H]12`: the outcome was inactive. As to `C[C@]12C[C@H](O)[C@H]3[C@@H](CCC4=CC(=O)CC[C@@]43C)[C@@H]1CC[C@@H]2C(=O)CO`, the result was inactive. As to `OB(O)O`, the compound was classed as inactive.

Regarding `CCCOC(=O)NCCCN(C)C`, the compound was classed as inactive. Consider `CCCCOC(=O)[C@@H](C)Oc1ccc(Oc2ccc(C(F)(F)F)cn2)cc1`, for which the compound was classed as inactive.

For `C#C[C@]1(O)CC[C@H]2[C@@H]3CCC4=CC(=O)CC[C@@H]4[C@H]3CC[C@@]21CC`, the compound was called inactive. As to `Oc1ccc(C(c2ccc(O)cc2)C(Cl)(Cl)Cl)cc1`, the call was inactive.

Consider `CN(C)C(=O)Nc1ccc(Cl)c(Cl)c1`, for which the result was inactive. `COC(=O)c1ccc(I)cc1S(=O)(=O)NC(=O)Nc1nc(C)nc(OC)n1`: the call was inactive. For the compound `CC(C)CCCCCCc1ccc(O)cc1`, the compound was called inactive.

Consider `CC(=O)[C@H]1CC[C@H]2[C@@H]3CCC4=CC(=O)CC[C@]4(C)[C@H]3CC[C@]12C`, for which the compound was called inactive.

In the case of `c1ccc2[nH]c(-c3cscn3)nc2c1`, the call was inactive. For the compound `CCCCC(CC)COC(=O)c1ccccc1C(=O)O` (stereo not given), the compound was called inactive. Consider `CCCN(CCC)c1c([N+](=O)[O-])cc(C(F)(F)F)c(N)c1[N+](=O)[O-]`, for which the outcome was inactive. On the same count and under the same terms, for `O=C(O)c1ccccc1` the value was “inactive”. `c1ccc(Nc2ccccc2)cc1`: the outcome was inactive. With `O=C(Nc1ccc([N+](=O)[O-])cc1Cl)c1cc(Cl)ccc1O`, the compound was called inactive.

For the compound `S=C([S-])NCCNC(=S)[S-].[Mn+2]`, the compound was classed as inactive.

As for `CCCCOCCOCCOCc1cc2c(cc1CCC)OCO2`, the compound was called inactive. For the compound `S=C(S)NCCNC(=S)S.[Mn+2].[S-]C([S-])=NCCN=C([S-])[S-].[Zn+2]`, the call was inactive. On to `CCCCOC(=O)C(C)Oc1ccc(Oc2ccc(C(F)(F)F)cn2)cc1` (stereo not given), for which the call was inactive. Same read-out and setting: under `C=CCOC(Cn1ccnc1)c1ccc(Cl)cc1Cl` (stereo not given) stands “inactive”; under `O=C(c1ccc(O)cc1O)c1ccc(O)cc1O`, “inactive”; under `CC(C)(C)[C@@H](O)[C@@H](Cc1ccc(Cl)cc1)n1cncn1`, “inactive”. Take `CCOC(=O)COc1cc(-n2ncc(C(F)(F)F)c(C)c2=O)c(F)cc1Cl`: the outcome was inactive. Same read-out and setting: for `Cc1nn(C)c(Oc2ccccc2)c1C=NOCc1ccc(C(=O)OC(C)(C)C)cc1` the value was “inactive”. Turning to `CCN(Cc1c(F)cccc1Cl)c1c([N+](=O)[O-])cc(C(F)(F)F)cc1[N+](=O)[O-]`, the result was inactive. As for `CCC(C)OC(=O)N1CCCCC1CCO` (stereo not given), the call was inactive.

For the compound `COc1c(Cl)ccc(Cl)c1C(=O)O`, the outcome was inactive. As to `CSC(=O)c1cccc2nnsc12`, the call was inactive. For the compound `CC(C)(c1ccc(O)cc1)c1ccc(O)cc1`, the compound was classed as inactive. Turning to `N[C@@H](Cc1cc(I)c(Oc2ccc(O)c(I)c2)c(I)c1)C(=O)O`, the outcome was inactive.

`CCOC(=O)c1ccc(O)cc1`: the outcome was inactive. Still for that read-out and setting: under `C[C@]12CC[C@@H]3c4ccc(O)cc4C[C@@H](CCCCCCCCCS(=O)CCCC(F)(F)C(F)(F)F)[C@H]3[C@@H]1CC[C@@H]2O` (stereo not given in full) stands “inactive”; under `CCCCCCC(C)OC(=O)COc1nc(F)c(Cl)c(N)c1Cl` (stereo not given), “inactive”. In the case of `CCCCCOC(=O)COc1cc(N2C(=O)C3=C(CCCC3)C2=O)c(F)cc1Cl`, the concentration at half-maximal activity (AC50) is 3.16 nM (active). Consider `CCCCC(CC)CN1C(=O)C2C3C=CC(C3)C2C1=O` (stereo not given), for which the call was inactive. Regarding `CCSC(=O)N(CC(C)C)CC(C)C`, the compound was called inactive.
